Where “and” joins values, the source holds several entries; their conditions need not be identical. Identical values can stand only once. In all, about 5,500 compounds went through this assay and about 2,000 (36%) were called active. Roughly 18% stayed inconclusive and do not appear here. Rule as the data show it: active = normalized growth mostly below about 0.91 (no sharp cut-off); inconclusive = no clear call, values can overlap the other calls; inactive = mostly above about 0.92. This is one part of the list.
Test: chemical genetic growth profiling, strain panel (AID 1159580);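 also: tested at 20 µM; growth read once vehicle control cultures reached saturation at 30 °C; 1 = growth at the plate median or of vehicle wells; lower values mean less growth of the strain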
Conditions: S. cerevisiae deletion strains, growth OD

Measured: normalized growth

O=[N+]([O-])c1cc(C(F)(F)F)cc([N+](=O)[O-])c1Oc1ccc(Cl)c(Cl)c1
active: locus YAL013W, strain DEP1, active compounds read low 0.0591 | locus YBR229C, strain ROT2, active compounds read low 0.062 | locus YDL101C, strain DUN1, active compounds read low 0.0834 | locus YDL134C, strain PPH21, active compounds read low 0.0454 | locus YDR150W, strain NUM1, active compounds read low 0.0593 | locus YEL061C, strain CIN8, active compounds read low 0.053 | locus YGR052W, strain FMP48, active compounds read low 0.12 | locus YGR078C, strain PAC10, active compounds read low 0.0542 | locus YGR229C, strain SMI1, active compounds read low 0.0505 | locus YHR030C, strain SLT2, active compounds read low 0.0926 and 0.11 | locus YHR079C, strain IRE1, active compounds read low 0.11 | locus YHR082C, strain KSP1, active compounds read low 0.12 | locus YHR087W, strain rtc3, active compounds read low 0.0631 | locus YJL095W, strain BCK1, active compounds read low 0.12 | locus YJL187C, strain SWE1, active compounds read low 0.0563 | locus YJR043C, strain POL32, active compounds read low 0.0569 | locus YJR066W, strain TOR1, active compounds read low 0.11 | locus YJR075W, strain HOC1, active compounds read low 0.084 | locus YKL171W, strain NNK1, active compounds read low 0.101 | locus YKL190W, strain CNB1, active compounds read low 0.0457 | locus YKL203C, strain TOR2, active compounds read low 0.0962 | locus YLR039C, strain RIC1, active compounds read low 0.0653 | locus YLR058C, strain SHM2 (second series), active compounds read low 0.0562 | locus YLR085C, strain ARP6, active compounds read low 0.0698 | locus YLR113W, strain HOG1, active compounds read low 0.173 | locus YLR262C, strain YPT6, active compounds read low 0.0617 | locus YML094W, strain GIM5, active compounds read low 0.0673 | locus YMR219W, strain ESC1, active compounds read low 0.0518 | locus YMR263W, strain SAP30, active compounds read low 0.0593 | locus YNL128W, strain TEP1, active compounds read low 0.0548 | locus YNL153C, strain GIM3, active compounds read low 0.0599 | locus YNL183C, strain NPR1, active compounds read low 0.146 | locus YNL207W, strain RIO2, active compounds read low 0.108 | locus YNL298W, strain CLA4 (second series), active compounds read low 0.0706 | locus YNL322C, strain KRE1, active compounds read low 0.0592 | locus YNR030W, strain Alg12, active compounds read low 0.0612 | locus YOL006C, strain TOP1, active compounds read low 0.068 | locus YOR119C, strain RIO1, active compounds read low 0.095 | locus YOR231W, strain MKK1, active compounds read low 0.113 | locus YPL055C, strain LGE1, active compounds read low 0.0764 | locus YPL241C, strain CIN2, active compounds read low 0.061 | locus YPL256C, strain CLN2, active compounds read low 0.135 | locus YPR135W, strain CTF4, active compounds read low 0.184
